This passage reports Potency, viability (% of control) and viability, % of control results from PubChem BioAssay (NCATS).

Several values for one entry are separate records, joined by “and”; a condition that tells them apart may be missing. Equal entries are not always repeated. Results filed as inconclusive are left out. A call without a number means that no potency is given here. Values without a mark were called inactive. Activity calls are given as the source filed them. The call rests on the fitted dose curve; in most records, active means well fitted cell-killing curve with a large enough effect; inconclusive means small, poorly fitted or top-dose-only effect, or effect the other way; inactive means no such curve, though single readings can be large or run the other way.
Potency means the concentration at half of the fitted maximal effect.

One assay in a line: Viability qHTS for spleen associated tyrosine kinase inhibitor (SYKi) naive MV4-11 cells (AID 1963823). Further: nearly all actives have a fitted effect of over 40% in size. The note with it: MV4-11 AML viability, CellTiter-Glo luminescence, 72 h; series mostly up to 45 µM. The procedure, abridged: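 Read-out: CellTiter-Glo luminescence. Exposure: 72 hr, 37 C, 5% CO2, 95% humidity. Cells: MV4-11 without SYK inhibitor history, 500/well, qHTS format.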
On the technique in general: qHTS replaces the single test concentration by a dilution series.
For `Cn1c(=O)cc(N2CCCC(N)C2)n(Cc2ccccc2C#N)c1=O` (configuration not stated), the Potency entry was “inactive”.

In the case of `Nc1ncnc2c1c(-c1ccc(Oc3ccccc3)cc1)nn2[C@@H]1CCCNC1`, the Potency was 0.206 µM (active).

Regarding `C=C1C(=O)OC2CC3(C)C(O)C(=O)C=C(C)C3CC12` (configuration not stated), the Potency was 23.1 µM (active).

As for `CC12CCC3c4ccc(OC5OC(C(=O)O)C(O)C(O)C5O)cc4CCC3C1CCC2O` (configuration not stated), the Potency entry is “inactive”.

In the case of `CC(=O)N[C@@H](CCCCN)C(=O)N(C)[C@@H](CC(C)C)C(=O)N[C@H](C(=O)N(C)[C@@H](Cc1ccccc1)C(=O)N[C@H](Cc1ccccc1)C(N)=O)C(C)C`, the viability (% of control) is 93.5% [at 4.97 µM].

On to `CC(C)OC(=O)OCOP(=O)(COC(C)Cn1cnc2c(N)ncnc21)OCOC(=O)OC(C)C` (configuration not stated), for which the Potency is 2.31 µM (active).

As for `Cc1c(Cl)cccc1S(=O)(=O)Nc1nc(NCCc2ccccc2)nc2c1CN(Cc1ccccc1)CC2`, the Potency was 16.4 µM (active).

On to `CC1=C(CCC(C)O[C@@H]2O[C@H](CO)[C@@H](O)[C@H](O)[C@H]2O)C(C)(C)CC(O)C1` (some centres not stated), for which the Potency result was “inactive”.

For `C=C1C[C@@]23CC[C@@H]4[C@](C)(C(=O)O)CCC[C@@]4(C)C2=CC[C@H]1C3`, the Potency entry is “inactive”.

Turning to `CCC(CC)C(=O)OC12C(OC(=O)C(C)C)C(C)C3(O)C(C=C(CO)CC4(O)C(=O)C(C)=CC43)C1C2(C)C` (configuration not stated), the Potency was 0.0282 µM (active).

For `O=C(/C=C/c1ccc(O)c(O)c1)OCc1ccccc1O[C@@H]1O[C@H](CO)[C@@H](O)[C@H](O)[C@H]1O`, the Potency entry was “inactive”.

Turning to `CCn1c(-c2nonc2N)nc2c(C#CCO)ncc(OCCCN)c21`, the Potency is 0.58 µM (active).

The next assay can be described thus: Viability qHTS for spleen associated tyrosine kinase inhibitor (SYKi) drug resistant MV4-11 cells (AID 1963824). Further: nearly all actives have a fitted effect of over 35% in size. Particulars: SYKi-resistant MV4-11 viability, CellTiter-Glo, 72 h; series mostly up to 45 µM. The procedure, abridged: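 CellTiter-Glo luminescence, read 10 min after reagent addition, reports viability after a 72 hr compound exposure. Cells are an MV4-11 line made resistant to SYK inhibition, seeded at 500 per well onto compound-containing plates.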
As for `CC1(C)CC2C(C1)C(C)(O)C13CC1(COC3=O)C2O` (configuration not stated), the Potency entry was “inactive”.

In the case of `CCC(=O)OCC(=O)[C@@]1(OC(=O)CC)[C@@H](C)C[C@H]2[C@@H]3CCC4=CC(=O)C=C[C@]4(C)[C@@]3(F)[C@@H](O)C[C@@]21C`, the Potency was 20.6 µM (active).

For the compound `COc1ccc(CC2NCCc3c2[nH]c2ccc(C)cc32)cc1OC` (configuration not stated), the Potency is 7.31 µM (active).

On to `CC(=O)N[C@@H](CC(C)C)C(=O)N[C@@H](CCC(=O)O)C(=O)N[C@@H](CCC(=O)O)C(=O)N[C@@H](CC(=O)O)C(=O)Nc1ccc2c(C(F)(F)F)cc(=O)oc2c1`, for which the Potency result was “inactive”.

Take `O=C(CCC1CCN(Cc2ccccc2)CC1)c1ccc2c(c1)NCCCC2`: the Potency was 14.6 µM (active).

As to `Clc1ccc(Cn2c(CN3CCCC3)nc3ccccc32)cc1`, the Potency was 15 µM (active) and 14.8 µM (active).

For the compound `O=C(CC(c1ccccc1)c1ccccc1)N1CCN(C(c2ccccc2)c2ccccc2)CC1`, the Potency was 10.3 µM (active).

In the case of `NC1(C(=O)NC(CCO)c2ccc(Cl)cc2)CCN(c2ncnc3[nH]ccc23)CC1` (configuration not stated), the Potency is 4.11 µM (active).

`COC(=O)c1ccnc(-c2cc(C(=O)Nc3ccc(C4(N)CC4)cc3)ccn2)c1`: the Potency entry is “inactive”.

On to `COC(=O)C1=CO[C@@H](O[C@@H]2O[C@H](CO)[C@@H](O)[C@H](O)[C@H]2O)[C@H]2[C@@H]1CC(OC)O[C@@H]2C` (some centres not stated), for which the Potency result is “inactive”.

As for `CC(C)=CCC[C@@](C)(O)[C@H]1CC[C@]2(C)[C@@H]1[C@H](O)CC1[C@@]3(C)CC[C@H](O[C@@H]4O[C@H](CO)[C@@H](O)[C@H](O)[C@H]4O[C@@H]4O[C@H](CO)[C@@H](O)[C@H](O)[C@H]4O)C(C)(C)[C@@H]3CC[C@]12C` (some centres not stated), the Potency result is “inactive”.

As for `CC1(C)SC2C(NC(=O)[C@H](C(=O)O)c3ccsc3)C(=O)N2C1C(=O)O` (some centres not stated), the Potency result is “inactive”.

As for `COc1cc(/C=C/CO)cc(OC)c1O[C@@H]1O[C@H](CO[C@@H]2O[C@H](CO)[C@@H](O)[C@H](O)[C@H]2O)[C@@H](O)[C@H](O)[C@H]1O`, the Potency result is “inactive”.

As for `O=c1cc(-c2ccc(O)cc2)oc2cc(OC3OC(CO)C(O)C(O)C3O)c(C3OC(CO)C(O)C(O)C3O)c(O)c12` (configuration not stated), the Potency result is “inactive”.

For `CC1=C(C)C(=O)C(CCCCC#CCCCC#CCO)=C(C)C1=O`, the Potency is 13.3 µM (active).

In the case of `CC1=C(COC2OC(CO)C(O)C(O)C2O)C(C(CO)C(=O)O)CC1` (configuration not stated), the Potency result is “inactive”.

Turning to `CCCCNc1ncc2c(-c3ccc(S(=O)(=O)N4CCOCC4)cc3)nn(C3CCC(O)CC3)c2n1` (configuration not stated), the Potency was 0.0291 µM (active).

With `C=C1[C@H](OC(C)=O)[C@H]2[C@@H](OC(C)=O)[C@](C)(OC(C)=O)C[C@]2(OC(C)=O)C(=O)[C@H](C)/C=C/C(C)(C)C(=O)[C@H](OC(=O)C(C)C)[C@H]1OC(C)=O`, the Potency entry was “inactive”.

Consider `COC1CC(O[C@H]2CC[C@]3(C)C4CC[C@]5(C)C(C6=CC(=O)OC6)=CCC56OC46CC[C@@H]3C2)OC(C)C1O[C@@H]1O[C@H](CO[C@@H]2O[C@H](CO)[C@@H](O)[C@H](O)[C@H]2O)[C@@H](O)[C@H](O)[C@H]1O` (some centres not stated), for which the Potency is 1.38 µM (active).

In the case of `C[C@@H]1O[C@@H](O[C@H]2[C@@H]3C=CO[C@@H](O[C@@H]4O[C@H](CO)[C@@H](O)[C@H](O)[C@H]4O)[C@@H]3[C@@]3(CO)O[C@@H]23)[C@H](OC(=O)/C=C/c2ccc(O)cc2)[C@H](O)[C@H]1O`, the Potency result is “inactive”.

Consider `C[C@@H]1[C@H](O)[C@@H]2OC(=O)C3=C2[C@H](CCC3)[C@@]12C[C@@H](c1ccoc1)OC2=O`, for which the Potency entry is “inactive”.

For `COC(=O)C1=CO[C@@H](O[C@@H]2O[C@H](CO)[C@@H](O)[C@H](O)[C@H]2O)[C@@H]2[C@@H](C)[C@@H](OC(=O)/C=C/c3ccccc3)[C@@H](O)[C@H]12`, the Potency result is “inactive”.

Turning to `C=CC(C)(C)c1[nH]c2ccccc2c1C[C@@H]1NC(=O)[C@H](C)NC1=O`, the Potency entry is “inactive”.

In the case of `O=C(/C=C/c1ccccc1)OC[C@]12O[C@H]1[C@@H](O)[C@@H]1C=CO[C@@H](O[C@@H]3O[C@H](CO)[C@@H](O)[C@H](O)[C@H]3O)[C@@H]12`, the Potency result was “inactive”.

Take `Cc1ncc(Cl)cc1NCc1ccc(C(=O)NC(CC2CCCC2)C(=O)NC2CC2)s1` (configuration not stated): the Potency is 18.6 µM (active).

For the compound `C=C[C@H]1[C@H](O[C@@H]2O[C@H](CO[C@@H]3OC[C@](O)(CO)[C@H]3O)[C@@H](O)[C@H](O)[C@H]2O)OC=C2C(=O)OCC[C@H]21`, the Potency result is “inactive”.

Regarding `Nc1ncnc2c1nc(Cl)n2C1O[C@H](CO)[C@@H](O)[C@H]1O` (some centres not stated), the Potency is 0.146 µM (active).

With `CCC(=O)N1CCc2cc(OC)c(O)cc2C1`, the Potency entry was “inactive”.

Regarding `Cn1c(=O)cc(N2CCCC(N)C2)n(Cc2ccccc2C#N)c1=O` (configuration not stated), the Potency entry is “inactive”.

Take `Nc1ncnc2c1c(-c1ccc(Oc3ccccc3)cc1)nn2[C@@H]1CCCNC1`: the Potency is 0.259 µM (active).

For the compound `C=C1C(=O)OC2CC3(C)C(O)C(=O)C=C(C)C3CC12` (configuration not stated), the Potency is 7.31 µM (active).

Regarding `CC12CCC3c4ccc(OC5OC(C(=O)O)C(O)C(O)C5O)cc4CCC3C1CCC2O` (configuration not stated), the Potency result is “inactive”.

Take `CC(=O)N[C@@H](CCCCN)C(=O)N(C)[C@@H](CC(C)C)C(=O)N[C@H](C(=O)N(C)[C@@H](Cc1ccccc1)C(=O)N[C@H](Cc1ccccc1)C(N)=O)C(C)C`: the viability, % of control is 103% [at 4.97 µM].

As for `CC(C)OC(=O)OCOP(=O)(COC(C)Cn1cnc2c(N)ncnc21)OCOC(=O)OC(C)C` (configuration not stated), the Potency is 2.06 µM (active).

Consider `Cc1c(Cl)cccc1S(=O)(=O)Nc1nc(NCCc2ccccc2)nc2c1CN(Cc1ccccc1)CC2`, for which the Potency is 13 µM (active).

On to `CC1=C(CCC(C)O[C@@H]2O[C@H](CO)[C@@H](O)[C@H](O)[C@H]2O)C(C)(C)CC(O)C1` (some centres not stated), for which the Potency result is “inactive”.

On to `C=C1C[C@@]23CC[C@@H]4[C@](C)(C(=O)O)CCC[C@@]4(C)C2=CC[C@H]1C3`, for which the Potency result was “inactive”.

As for `CCC(CC)C(=O)OC12C(OC(=O)C(C)C)C(C)C3(O)C(C=C(CO)CC4(O)C(=O)C(C)=CC43)C1C2(C)C` (configuration not stated), the Potency is 0.01 µM (active).

Take `O=C(/C=C/c1ccc(O)c(O)c1)OCc1ccccc1O[C@@H]1O[C@H](CO)[C@@H](O)[C@H](O)[C@H]1O`: the Potency result was “inactive”.

As for `CCn1c(-c2nonc2N)nc2c(C#CCO)ncc(OCCCN)c21`, the Potency was 1.84 µM (active).
